# Tests used:
# Assay in all cases: DAPPL (digital affinity profiling via proximity ligation, sequencing); 10 mM Tris-HCl pH 7.5, 50 mM NaCl, 1 mM DTT, 4% glycerol, room temperature, 30 min; GST-TFs on glutathione beads, 16-mer random dsDNA library, 0.1% formaldehyde crosslink after washing; high values mean tight binding
# [1] = biological target: T1, FLI1 (Homo sapiens, UniProt Q01543 1-452); conditions: protein: recombinant; tags: N-terminal GST; dsDNA, one strand shown
# T1 sequence: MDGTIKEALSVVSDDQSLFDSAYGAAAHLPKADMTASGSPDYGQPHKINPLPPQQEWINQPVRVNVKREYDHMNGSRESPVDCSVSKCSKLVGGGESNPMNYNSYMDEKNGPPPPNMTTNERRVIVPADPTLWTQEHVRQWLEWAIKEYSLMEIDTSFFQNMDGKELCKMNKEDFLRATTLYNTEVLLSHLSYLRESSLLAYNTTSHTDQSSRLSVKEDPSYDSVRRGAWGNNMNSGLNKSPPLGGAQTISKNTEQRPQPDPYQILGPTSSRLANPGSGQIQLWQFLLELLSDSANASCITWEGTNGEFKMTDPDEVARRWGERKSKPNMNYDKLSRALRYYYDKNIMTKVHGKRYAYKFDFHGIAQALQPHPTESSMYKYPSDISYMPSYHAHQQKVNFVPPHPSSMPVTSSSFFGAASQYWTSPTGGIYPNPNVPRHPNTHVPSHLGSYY
# Outline: (§1)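 Each value of binding signal is a hexamer's read frequency for a factor divided by the same hexamer's frequency in the tag-only sample. Barcoded, bead-captured GST fusions of human transcription factors made in yeast were pooled with that sample and incubated with 200 nmole of a random double-stranded 16-mer DNA library in Tris/NaCl/DTT/glycerol buffer at room temperature for 30 min. Washing, 0.1% formaldehyde crosslinking, proximity ligation, PCR and Illumina NextSeq500 sequencing followed.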
# [2] = biological target: T2, ELK1 (Homo sapiens, UniProt P19419 1-428); conditions: protein: recombinant; tags: N-terminal GST; dsDNA, one strand shown
# T2 sequence: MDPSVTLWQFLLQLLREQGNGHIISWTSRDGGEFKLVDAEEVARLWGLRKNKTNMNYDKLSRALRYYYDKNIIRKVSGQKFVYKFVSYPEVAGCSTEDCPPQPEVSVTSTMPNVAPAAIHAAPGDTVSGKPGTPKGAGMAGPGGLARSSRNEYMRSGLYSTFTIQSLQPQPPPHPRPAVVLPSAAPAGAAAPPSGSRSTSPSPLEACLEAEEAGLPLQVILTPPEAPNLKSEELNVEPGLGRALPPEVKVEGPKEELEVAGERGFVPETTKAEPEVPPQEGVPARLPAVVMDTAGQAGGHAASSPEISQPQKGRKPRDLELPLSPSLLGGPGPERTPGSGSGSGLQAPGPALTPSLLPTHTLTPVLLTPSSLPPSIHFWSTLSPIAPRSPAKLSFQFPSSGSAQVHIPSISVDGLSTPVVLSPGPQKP
# Outline: as §1
# [3] = biological target: T3, GABPA (Homo sapiens, UniProt Q06546 1-454); conditions: protein: recombinant; tags: N-terminal GST; dsDNA, one strand shown
# T3 sequence: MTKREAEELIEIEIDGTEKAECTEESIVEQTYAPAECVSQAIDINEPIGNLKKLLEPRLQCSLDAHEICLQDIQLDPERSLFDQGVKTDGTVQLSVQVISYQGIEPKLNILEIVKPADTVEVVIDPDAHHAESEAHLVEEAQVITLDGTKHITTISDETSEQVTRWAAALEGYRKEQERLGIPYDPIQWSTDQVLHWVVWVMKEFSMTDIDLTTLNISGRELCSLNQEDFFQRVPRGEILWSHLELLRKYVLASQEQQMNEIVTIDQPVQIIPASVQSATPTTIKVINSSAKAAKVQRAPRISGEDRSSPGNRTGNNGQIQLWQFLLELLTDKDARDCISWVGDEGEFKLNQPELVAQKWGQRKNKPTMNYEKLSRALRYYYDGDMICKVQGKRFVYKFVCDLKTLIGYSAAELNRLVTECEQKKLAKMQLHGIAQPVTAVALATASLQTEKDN
# Outline: as §1
# [4] = biological target: T4, ERG (Homo sapiens, UniProt P11308 1-479); conditions: protein: recombinant; tags: N-terminal GST; dsDNA, one strand shown
# T4 sequence: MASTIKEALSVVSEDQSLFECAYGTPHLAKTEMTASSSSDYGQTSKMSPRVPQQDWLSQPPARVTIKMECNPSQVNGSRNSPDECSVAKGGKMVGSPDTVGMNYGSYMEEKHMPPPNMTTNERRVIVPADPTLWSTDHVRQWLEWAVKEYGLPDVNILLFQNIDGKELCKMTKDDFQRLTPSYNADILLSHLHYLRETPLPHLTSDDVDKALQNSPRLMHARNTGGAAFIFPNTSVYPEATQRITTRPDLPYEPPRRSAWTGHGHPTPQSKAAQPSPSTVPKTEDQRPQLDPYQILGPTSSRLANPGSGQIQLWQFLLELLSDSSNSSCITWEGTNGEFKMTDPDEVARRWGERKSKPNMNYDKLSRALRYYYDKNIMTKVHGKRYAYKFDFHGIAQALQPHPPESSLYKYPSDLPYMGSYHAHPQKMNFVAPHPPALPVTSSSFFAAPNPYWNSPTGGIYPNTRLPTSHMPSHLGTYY
# Outline: as §1
# [5] = biological target: ELF1 (Homo sapiens, UniProt P32519 1-619); conditions: protein: recombinant; tags: N-terminal GST; dsDNA, one strand shown
# Outline: as §1
# [6] = biological target: T5, EHF (Homo sapiens, UniProt Q9NZC4 1-300); conditions: protein: recombinant; tags: N-terminal GST; dsDNA, one strand shown
# T5 sequence: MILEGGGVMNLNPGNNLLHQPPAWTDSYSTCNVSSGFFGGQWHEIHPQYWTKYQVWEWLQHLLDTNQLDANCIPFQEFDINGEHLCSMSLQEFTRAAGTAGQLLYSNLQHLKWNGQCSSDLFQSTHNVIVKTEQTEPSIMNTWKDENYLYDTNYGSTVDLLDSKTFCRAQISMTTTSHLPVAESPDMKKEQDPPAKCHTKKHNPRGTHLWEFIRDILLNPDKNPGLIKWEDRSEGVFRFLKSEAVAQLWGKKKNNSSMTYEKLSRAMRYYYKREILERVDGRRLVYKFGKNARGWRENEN
# Outline: as §1
# [7] = biological target: SPI1 (Homo sapiens, UniProt P17947 1-270); conditions: protein: recombinant; tags: N-terminal GST; dsDNA, one strand shown
# Outline: as §1
# [8] = biological target: SPIB (Homo sapiens, UniProt Q01892 1-262); conditions: protein: recombinant; tags: N-terminal GST; dsDNA, one strand shown
# Outline: as §1
# [9] = biological target: T6, ELK3 (Homo sapiens, UniProt P41970 1-407); conditions: protein: recombinant; tags: N-terminal GST; dsDNA, one strand shown
# T6 sequence: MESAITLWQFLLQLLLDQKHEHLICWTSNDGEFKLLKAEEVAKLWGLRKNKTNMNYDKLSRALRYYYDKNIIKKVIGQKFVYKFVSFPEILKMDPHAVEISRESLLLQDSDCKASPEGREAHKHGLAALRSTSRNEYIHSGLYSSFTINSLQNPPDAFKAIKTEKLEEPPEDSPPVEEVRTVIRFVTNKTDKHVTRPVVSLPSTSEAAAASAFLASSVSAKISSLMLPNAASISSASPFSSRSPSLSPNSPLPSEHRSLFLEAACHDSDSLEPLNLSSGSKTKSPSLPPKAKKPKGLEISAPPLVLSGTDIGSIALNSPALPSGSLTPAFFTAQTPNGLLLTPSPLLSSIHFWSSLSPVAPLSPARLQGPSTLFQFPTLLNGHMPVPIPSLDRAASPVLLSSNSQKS
# Outline: as §1
# [10] = biological target: T7, FEV (Homo sapiens, UniProt Q99581 1-238); conditions: protein: recombinant; tags: N-terminal GST; dsDNA, one strand shown
# T7 sequence: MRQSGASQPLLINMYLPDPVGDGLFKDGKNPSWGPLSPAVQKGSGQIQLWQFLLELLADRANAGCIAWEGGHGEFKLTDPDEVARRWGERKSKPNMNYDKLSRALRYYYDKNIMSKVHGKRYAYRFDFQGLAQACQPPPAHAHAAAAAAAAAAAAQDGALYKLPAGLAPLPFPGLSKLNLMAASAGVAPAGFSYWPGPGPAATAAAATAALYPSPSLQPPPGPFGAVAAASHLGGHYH
# Outline: as §1
# [11] = biological target: ETV5 (Homo sapiens, UniProt P41161 1-510); conditions: protein: recombinant; tags: N-terminal GST; dsDNA, one strand shown
# Outline: as §1
# [12] = biological target: HSF1 (Homo sapiens, UniProt Q00613 1-529); conditions: protein: recombinant; tags: N-terminal GST; chain copies: 3; dsDNA, one strand shown
# Outline: as §1
# [13] = biological target: T8, SPIC (Homo sapiens, UniProt Q8N5J4 1-248); conditions: protein: recombinant; tags: N-terminal GST; dsDNA, one strand shown
# T8 sequence: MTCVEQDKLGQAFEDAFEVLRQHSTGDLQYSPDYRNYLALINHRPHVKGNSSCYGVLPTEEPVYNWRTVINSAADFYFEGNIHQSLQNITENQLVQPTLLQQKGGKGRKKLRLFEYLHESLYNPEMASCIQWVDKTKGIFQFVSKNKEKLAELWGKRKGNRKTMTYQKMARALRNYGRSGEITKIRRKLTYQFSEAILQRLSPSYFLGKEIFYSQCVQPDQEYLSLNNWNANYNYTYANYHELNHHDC
# Outline: as §1
# [14] = biological target: ELF4 (Homo sapiens, UniProt Q99607 1-663); conditions: protein: recombinant; tags: N-terminal GST; dsDNA, one strand shown
# Outline: as §1
# [15] = biological target: T9, ELK4 (Homo sapiens, UniProt P28324-2 1-405); conditions: protein: recombinant; tags: N-terminal GST; dsDNA, one strand shown
# T9 sequence: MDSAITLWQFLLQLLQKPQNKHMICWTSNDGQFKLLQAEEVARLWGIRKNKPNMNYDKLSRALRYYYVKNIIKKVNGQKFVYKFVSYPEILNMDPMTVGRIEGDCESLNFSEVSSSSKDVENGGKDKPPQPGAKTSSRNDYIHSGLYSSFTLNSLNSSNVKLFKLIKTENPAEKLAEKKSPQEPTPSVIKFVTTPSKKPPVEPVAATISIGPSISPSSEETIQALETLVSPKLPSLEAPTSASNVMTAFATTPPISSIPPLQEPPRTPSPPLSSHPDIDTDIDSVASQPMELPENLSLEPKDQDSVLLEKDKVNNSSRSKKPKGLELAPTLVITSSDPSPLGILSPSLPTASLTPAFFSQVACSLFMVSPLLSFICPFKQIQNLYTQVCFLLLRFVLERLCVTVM
# Outline: as §1
# [16] = biological target: T10, ETV2 (Homo sapiens, UniProt O00321 1-342); conditions: protein: recombinant; tags: N-terminal GST; dsDNA, one strand shown
# T10 sequence: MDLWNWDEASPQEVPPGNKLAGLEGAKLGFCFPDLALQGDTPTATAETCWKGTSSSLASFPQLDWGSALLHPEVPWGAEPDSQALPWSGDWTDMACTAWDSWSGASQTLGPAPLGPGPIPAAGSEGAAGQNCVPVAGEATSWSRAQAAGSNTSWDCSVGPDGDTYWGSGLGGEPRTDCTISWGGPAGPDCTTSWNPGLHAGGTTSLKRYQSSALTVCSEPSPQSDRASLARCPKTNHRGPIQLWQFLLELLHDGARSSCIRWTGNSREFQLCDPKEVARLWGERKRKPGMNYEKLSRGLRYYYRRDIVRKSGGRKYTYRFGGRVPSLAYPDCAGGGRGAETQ
# Outline: as §1
# [17] = biological target: T11, ELF3 (Homo sapiens, UniProt P78545 1-371); conditions: protein: recombinant; tags: N-terminal GST; dsDNA, one strand shown
# T11 sequence: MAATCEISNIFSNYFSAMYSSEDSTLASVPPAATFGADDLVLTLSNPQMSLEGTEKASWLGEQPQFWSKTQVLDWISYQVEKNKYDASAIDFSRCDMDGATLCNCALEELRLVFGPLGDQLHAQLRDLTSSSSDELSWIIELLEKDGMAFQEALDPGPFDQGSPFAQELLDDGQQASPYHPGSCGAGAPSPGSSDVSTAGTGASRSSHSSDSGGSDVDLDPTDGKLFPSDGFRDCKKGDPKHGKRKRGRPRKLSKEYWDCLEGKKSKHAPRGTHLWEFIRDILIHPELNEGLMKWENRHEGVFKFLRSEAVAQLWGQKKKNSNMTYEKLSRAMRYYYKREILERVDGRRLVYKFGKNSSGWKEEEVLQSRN
# Outline: as §1
# [18] = biological target: CRX (Homo sapiens, UniProt O43186 1-299); conditions: protein: recombinant; tags: N-terminal GST; dsDNA, one strand shown
# Outline: as §1
# [19] = biological target: ETV1 (Homo sapiens, UniProt P50549 1-477); conditions: protein: recombinant; tags: N-terminal GST; dsDNA, one strand shown
# Outline: as §1
# HSF1, sequence (Q00613 whole entry): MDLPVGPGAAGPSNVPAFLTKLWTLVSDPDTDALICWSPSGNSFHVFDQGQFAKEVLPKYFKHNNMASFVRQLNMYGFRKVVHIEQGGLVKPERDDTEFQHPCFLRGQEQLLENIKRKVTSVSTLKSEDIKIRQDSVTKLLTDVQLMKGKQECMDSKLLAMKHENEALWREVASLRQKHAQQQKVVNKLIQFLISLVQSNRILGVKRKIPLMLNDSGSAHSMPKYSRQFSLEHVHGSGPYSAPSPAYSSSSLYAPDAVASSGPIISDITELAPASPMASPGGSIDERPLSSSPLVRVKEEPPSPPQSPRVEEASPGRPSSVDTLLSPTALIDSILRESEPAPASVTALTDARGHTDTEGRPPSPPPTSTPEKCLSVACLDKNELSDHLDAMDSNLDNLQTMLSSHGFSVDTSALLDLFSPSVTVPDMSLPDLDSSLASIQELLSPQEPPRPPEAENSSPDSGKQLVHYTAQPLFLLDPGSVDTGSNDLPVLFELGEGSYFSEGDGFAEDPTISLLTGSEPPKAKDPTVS
# SPIB, sequence (Q01892 whole entry): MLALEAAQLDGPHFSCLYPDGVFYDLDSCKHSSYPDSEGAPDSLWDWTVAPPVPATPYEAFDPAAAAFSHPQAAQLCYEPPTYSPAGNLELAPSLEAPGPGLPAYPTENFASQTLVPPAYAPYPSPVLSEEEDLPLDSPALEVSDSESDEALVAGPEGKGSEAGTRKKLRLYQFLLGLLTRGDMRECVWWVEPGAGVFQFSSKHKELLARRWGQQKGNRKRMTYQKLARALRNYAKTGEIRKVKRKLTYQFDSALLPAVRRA
# ETV1, sequence (P50549 whole entry): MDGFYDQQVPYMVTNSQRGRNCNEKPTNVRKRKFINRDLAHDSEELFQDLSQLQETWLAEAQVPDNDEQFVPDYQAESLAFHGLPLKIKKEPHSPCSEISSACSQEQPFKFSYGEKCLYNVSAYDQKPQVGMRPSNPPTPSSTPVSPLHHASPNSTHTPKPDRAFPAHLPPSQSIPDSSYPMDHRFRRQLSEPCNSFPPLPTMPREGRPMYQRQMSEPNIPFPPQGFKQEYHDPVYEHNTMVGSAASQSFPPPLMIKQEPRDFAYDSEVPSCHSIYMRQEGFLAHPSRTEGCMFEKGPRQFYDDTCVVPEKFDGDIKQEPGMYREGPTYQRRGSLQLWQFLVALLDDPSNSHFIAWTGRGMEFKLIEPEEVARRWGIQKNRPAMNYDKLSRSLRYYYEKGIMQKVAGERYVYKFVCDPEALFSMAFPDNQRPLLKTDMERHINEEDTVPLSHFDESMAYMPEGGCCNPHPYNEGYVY
# ELF4, sequence (Q99607 whole entry): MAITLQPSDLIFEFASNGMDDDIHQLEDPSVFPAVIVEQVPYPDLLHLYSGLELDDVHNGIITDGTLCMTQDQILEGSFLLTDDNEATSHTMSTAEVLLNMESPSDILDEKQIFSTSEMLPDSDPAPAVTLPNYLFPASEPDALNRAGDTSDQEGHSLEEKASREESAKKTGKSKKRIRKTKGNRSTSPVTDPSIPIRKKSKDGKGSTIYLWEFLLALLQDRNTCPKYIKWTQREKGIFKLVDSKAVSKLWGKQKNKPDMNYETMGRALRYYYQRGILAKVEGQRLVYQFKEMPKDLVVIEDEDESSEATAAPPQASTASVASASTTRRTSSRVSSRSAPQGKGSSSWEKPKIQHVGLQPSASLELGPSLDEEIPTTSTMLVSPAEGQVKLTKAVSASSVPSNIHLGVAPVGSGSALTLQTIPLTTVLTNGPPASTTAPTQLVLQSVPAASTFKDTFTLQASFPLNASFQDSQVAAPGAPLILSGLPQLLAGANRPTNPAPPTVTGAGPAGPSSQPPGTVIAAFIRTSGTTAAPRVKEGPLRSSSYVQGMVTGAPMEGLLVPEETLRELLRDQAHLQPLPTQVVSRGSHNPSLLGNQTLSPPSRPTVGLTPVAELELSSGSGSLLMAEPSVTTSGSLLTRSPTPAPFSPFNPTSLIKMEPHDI
# CRX, sequence (O43186 whole entry): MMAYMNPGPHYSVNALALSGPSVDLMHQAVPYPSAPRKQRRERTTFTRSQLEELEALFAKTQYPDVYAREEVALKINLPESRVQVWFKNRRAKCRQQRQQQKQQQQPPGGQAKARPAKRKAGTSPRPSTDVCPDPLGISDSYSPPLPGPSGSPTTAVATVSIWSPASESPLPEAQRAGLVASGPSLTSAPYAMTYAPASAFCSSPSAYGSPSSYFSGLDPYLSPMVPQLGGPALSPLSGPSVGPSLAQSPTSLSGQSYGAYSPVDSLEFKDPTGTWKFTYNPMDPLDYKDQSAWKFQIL
# ETV5, sequence (P41161 whole entry): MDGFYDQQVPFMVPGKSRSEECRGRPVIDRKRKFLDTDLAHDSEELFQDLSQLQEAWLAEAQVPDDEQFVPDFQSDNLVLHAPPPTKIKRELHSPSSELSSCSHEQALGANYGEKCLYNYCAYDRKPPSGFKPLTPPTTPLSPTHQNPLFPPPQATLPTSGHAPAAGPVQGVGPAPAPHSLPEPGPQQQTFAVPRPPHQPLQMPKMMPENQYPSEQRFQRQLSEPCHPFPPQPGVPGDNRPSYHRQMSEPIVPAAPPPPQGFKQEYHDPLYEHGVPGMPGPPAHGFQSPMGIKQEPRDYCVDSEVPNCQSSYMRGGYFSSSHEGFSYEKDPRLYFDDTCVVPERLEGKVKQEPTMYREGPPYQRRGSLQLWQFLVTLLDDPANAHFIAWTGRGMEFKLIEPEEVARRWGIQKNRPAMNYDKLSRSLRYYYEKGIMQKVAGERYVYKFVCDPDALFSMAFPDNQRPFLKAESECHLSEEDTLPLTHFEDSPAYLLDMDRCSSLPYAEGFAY
# ELF1, sequence (P32519 whole entry): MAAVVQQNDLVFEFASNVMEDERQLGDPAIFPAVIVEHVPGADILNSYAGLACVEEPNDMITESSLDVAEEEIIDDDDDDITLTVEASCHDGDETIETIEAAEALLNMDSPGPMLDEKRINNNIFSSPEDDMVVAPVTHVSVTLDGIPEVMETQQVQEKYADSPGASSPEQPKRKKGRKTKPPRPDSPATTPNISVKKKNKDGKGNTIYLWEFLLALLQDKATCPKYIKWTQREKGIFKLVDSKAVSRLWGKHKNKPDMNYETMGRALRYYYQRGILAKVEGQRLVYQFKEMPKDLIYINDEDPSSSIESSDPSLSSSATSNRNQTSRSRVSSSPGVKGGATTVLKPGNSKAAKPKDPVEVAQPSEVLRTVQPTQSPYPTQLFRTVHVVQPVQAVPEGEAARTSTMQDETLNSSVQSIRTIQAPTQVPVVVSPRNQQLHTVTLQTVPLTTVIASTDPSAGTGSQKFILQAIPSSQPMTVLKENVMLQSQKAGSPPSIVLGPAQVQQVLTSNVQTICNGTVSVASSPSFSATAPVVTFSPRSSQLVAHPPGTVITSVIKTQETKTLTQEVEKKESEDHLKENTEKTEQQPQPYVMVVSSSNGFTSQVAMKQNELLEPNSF
sequence,measurement,setting,value
CCCGAT,binding signal,[1],"1.29 fold enrichment (6-mer frequency, TF over GST control)"
same,binding signal,[2],"1.17 fold enrichment (6-mer frequency, TF over GST control)"
same,binding signal,[3],"1.1 fold enrichment (6-mer frequency, TF over GST control)"
same,binding signal,[4],"1.14 fold enrichment (6-mer frequency, TF over GST control)"
same,binding signal,[5],"1.16 fold enrichment (6-mer frequency, TF over GST control)"
same,binding signal,[6],"1.22 fold enrichment (6-mer frequency, TF over GST control)"
same,binding signal,[7],"1.16 fold enrichment (6-mer frequency, TF over GST control)"
same,binding signal,[8],"1.26 fold enrichment (6-mer frequency, TF over GST control)"
same,binding signal,[9],"1.06 fold enrichment (6-mer frequency, TF over GST control)"
same,binding signal,[10],"1.27 fold enrichment (6-mer frequency, TF over GST control)"
same,binding signal,[11],"1.2 fold enrichment (6-mer frequency, TF over GST control)"
same,binding signal,[12],"1.38 fold enrichment (6-mer frequency, TF over GST control)"
same,binding signal,[13],"1.29 fold enrichment (6-mer frequency, TF over GST control)"
same,binding signal,[14],"1.23 fold enrichment (6-mer frequency, TF over GST control)"
same,binding signal,[15],"1.11 fold enrichment (6-mer frequency, TF over GST control)"
same,binding signal,[16],"1.02 fold enrichment (6-mer frequency, TF over GST control)"
same,binding signal,[17],"1.2 fold enrichment (6-mer frequency, TF over GST control)"
same,binding signal,[18],"1.37 fold enrichment (6-mer frequency, TF over GST control)"
same,binding signal,[19],"1.08 fold enrichment (6-mer frequency, TF over GST control)"
